Experimental data from paper PMC5540273 (PLoS ONE, 2017).

Experiments:
Conditions in all cases: concentration: 1 μM, replicates: in singlicate; n = 1
RIPK5 = system: RIPK5
ROCK1 = system: ROCK1
ROCK2 = system: ROCK2
ROS1 = system: ROS1
[1] = system: RPS6KA4(Kin.Dom.1-N-terminal)
[2] = system: RPS6KA4(Kin.Dom.2-C-terminal)
[3] = system: RPS6KA5(Kin.Dom.1-N-terminal)
[4] = system: RPS6KA5(Kin.Dom.2-C-terminal)
[5] = system: T1, RSK1(Kin.Dom.1-N-terminal)
T1 construct: gene RPS6KA1

[6] = system: T2, RSK1(Kin.Dom.2-C-terminal)
T2 construct: gene RPS6KA1
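Also: KINOMEscan kinase panel screen.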

Row | Structure (SMILES) | %Inh (RIPK5) | %Inh (ROCK1) | %Inh (ROCK2) | %Inh (ROS1) | %Inh [1] | %Inh [2] | %Inh [3] | %Inh [4] | %Inh [5] | %Inh [6]
1 | CC(C)(C)n1cnc2c(N)ncnc21 [SKF-97359] | 0% | 52% | 33% | 64% | 10% | 0% | 0% | 0% | 0% | 80%
2 | CN1c2ccc(CNc3ccc(F)cc3)cc2-c2c(cnn2C)S1(=O)=O | 4% | 0% | 0% | 4% | 0% | 0% | 0% | 0% | 0% | 14%
3 | c1ccc(-c2n[nH]cc2-c2ccnc3ccccc23)nc1 [GW271431] | 0% | 0% | 0% | 28% | 11% | 0% | 9% | 4% | 21% | 12%
4 | Fc1ccc(-c2ncn(CCCN3CCOCC3)c2-c2cccnc2)cc1 [SB-211743] | 9% | 0% | 6% | 27% | 31% | 0% | 0% | 5% | 2% | 9%
5 | Cc1nnc(-c2ccc3occ(-c4ccc(C(C)O)cc4)c3c2)o1 (stereo not shown) | 0% | 5% | 0% | 0% | 9% | 25% | 20% | 0% | 9% | 1%
6 | COc1cc2c(cc1OC[C@@H](O)CO)ncc1c3ccc(C#N)cc3[nH]c21 | 7% | 91.1% | 96.9% | 0% | 0% | 9% | 0% | 26% | 33% | 17%
7 | Cc1cccc(-c2nc(-c3ccc(S(C)(=O)=O)cc3)sc2-c2ccncc2)c1 | 18% | 16% | 0% | 23% | 0% | 3% | 11% | 9% | 0% | 34%
8 | CCCCCc1nc2c(N)ncnc2n1CCCCC [SKF-97255] | 8% | 90.1% | 59% | 1% | 6% | 0% | 14% | 9% | 8% | 11%
9 | [2H]C([2H])(c1cccc(C(F)(F)F)c1C)n1ccn2c(=O)nc(N3CCOCC3)cc12 [GSK2336394] | 0% | 8% | 0% | 22% | 17% | 0% | 2% | 0% | 5% | 0%
10 | O=C(Nc1n[nH]c2cc(-c3cccc(F)c3)ccc12)C1CC1 [SB-735464] | 23% | 18% | 4% | 16% | 0% | 9% | 0% | 24% | 1% | 26%
11 | O=C(NCCNc1ccnc(Nc2ccc(F)cc2)n1)Nc1ccccc1F [GSK1379880] | 0% | 40% | 9% | 0% | 4% | 0% | 0% | 15% | 1% | 0%
12 | O=C1NC(=O)C(N2CCc3ccccc32)=C1c1cccc(Cl)c1 [SB-408010] | 9% | 0% | 0% | 0% | 4% | 0% | 9% | 0% | 0% | 11%
13 | CC(C)Oc1ccc2c(-c3ccnc(Nc4ccc(N5CCN(C)CC5)cc4)n3)cnn2n1 [GW696155] | 77% | 98.8% | 99.7% | 51% | 0% | 99.8% | 0% | 98.9% | 34% | 90%
14 | O=C1Cc2cc(Nc3nc(NCc4cccc(S(=O)(=O)C(F)(F)F)c4)ncc3C(F)(F)F)ccc2N1 | 4% | 6% | 13% | 3% | 11% | 24% | 0% | 0% | 41% | 0%
15 | Nc1nc(-c2ccc3c(N)n[nH]c3c2)cc(N2CCCC2)n1 [GSK2227430] | 0% | 2% | 0% | 0% | 0% | 0% | 10% | 0% | 9% | 0%
16 | O=c1cc(N2CCOCC2)nc2n(Cc3cccc(C(F)(F)F)c3)ccn12 [GSK2297543] | 0% | 0% | 17% | 32% | 13% | 0% | 4% | 6% | 0% | 15%
